Source: PubChem BioAssay
Activity calls are given as the source filed them.

Tests used:
[1] = A549 cell viability effects, profiling panel, calcein-AM fluorescence, 48 h, basal (AID 1162); settings: higher = more signal
[2] = adipocyte viability effects, profiling panel, cell-based, 3T3-L1 adipocytes, calcein-AM fluorescence, 48 h, basal (AID 1163); settings: 3T3-L1 adipocytes viability, higher = more signal
[3] = HepG2 cell viability effects, profiling panel, calcein-AM fluorescence, 48 h, basal (AID 1164); settings: higher = more signal
[4] = MM1S cell viability effects, profiling panel, calcein-AM fluorescence, 48 h, basal (AID 1165); settings: higher = more signal;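 also: viability of MM1S multiple myeloma cells under basal unstimulated conditions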
[5] = basal RPMI8226 viability, no added stimulus, profiling panel, cell-based, calcein-AM fluorescence, 48 h, PK04 Diversity Set (AID 1166); settings: RPMI8226 myeloma viability, higher = more signal;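 also: cells grown under basal conditions without added stimulus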
[6] = basal HepG2 mitochondrial membrane potential changes, profiling panel, cell-based, JC-1 fluorescence, 24 h, 100 nL compound (AID 1167); settings: higher = more signal
[7] = basal 3T3-L1 adipocyte mitochondrial potential changes, profiling panel, cell-based, JC-1 fluorescence, 3T3-L1 adipocytes, 24 h, 100 nL compound (AID 1168); settings: JC-1 mitochondrial fluorescence, higher = more signal, called active from +8 up or from −8 down
[8] = basal RPMI8226 mitochondrial membrane potential changes, profiling panel, cell-based, JC-1 fluorescence, 24 h, 100 nL compound (AID 1169); settings: RPMI8226 myeloma, JC-1 mitochondrial potential fluorescence, higher = more signal
[9] = basal MM1S mitochondrial membrane potential changes, profiling panel, cell-based, JC-1 fluorescence, 24 h, 100 nL compound (AID 1170); settings: higher = more signal
[10] = A549 lung cancer cell viability effects, profiling panel, resazurin fluorescence, 24 h, PK04 Diversity Set (AID 1171); settings: higher = more signal, called active from +8 up or from −8 down
Also: test concentration not given here.

SMILES | z-score [1] | z-score [2] | z-score [3] | z-score [4] | z-score [5] | z-score [6] | z-score [7] | z-score [8] | z-score [9] | z-score [10]
COCC(=C=CC[C@H](O)c1ccccc1OCCO)C[C@H](O)COCc1ccccc1 | 0.428 | 0.152 | 0.024 | -2.02 | -0.311 | 1.37 | -0.437 (inactive) | -0.138 | -0.382 | 0.857 (inactive)
COCCCNC(=O)[C@@H]1c2ccccc2C(=O)N(Cc2ccc(OC(F)(F)F)cc2)[C@H]1c1ccc(CO)cc1 | 0.927 | -0.704 | 0.198 | -0.0583 | 0.317 | 1.75 | -0.436 (inactive) | -0.604 | -0.29 | 0.469 (inactive)
N#Cc1ccc(C(O)C2C=CC3C(=O)NC(=O)C3N2Nc2ccc(Cl)cc2Cl)cc1 (stereo not given) | -0.918 | 0.325 | -0.726 | -0.399 | -0.408 | -1.35 | -1.05 (inactive) | -0.356 | 0.153 | -0.123 (inactive)
CN1C(=O)C2C(C3CC3)C=C3CN(Cc4cccc(Cl)c4)[C@@H]([C@@H](O)Cc4ccccc4)C3C2C1=O (stereo not given in full) | 1.19 | 0.638 | 0.506 | -1.81 | -2.67 | 1.24 | -0.424 (inactive) | -0.426 | -0.939 | 0.43 (inactive)
CC(=O)OCC1C2CC[C@H]3C(OCc4ccc(F)cc4C(F)(F)F)OC[C@]4(C)[C@H]3C2=C(CN4C(=O)OC(C)(C)C)[C@H](C)C1COC(C)=O (stereo not given in full) | -0.647 | -0.0623 | -0.174 | -2.29 | -1.93 | 2.61 | -0.984 (inactive) | -0.606 | -1.3 | 0.892 (inactive)
C=CCC(OC(C)=O)[C@@H]1[C@@H](N(Cc2ccc(-c3cccc(C(F)(F)F)c3)o2)C(=O)c2ccc(-c3ccccc3)cc2)c2cc(OCCCO)ccc2N1C(=O)c1ccc2ccccc2c1 (stereo not given in full) | 0.965 | 1.28 | 0.612 | 0.0723 | -0.164 | 2.76 | -0.081 (inactive) | 0.677 | 0.681 | 0.919 (inactive)
COc1cc(CO)cc(I)c1O[C@H]1C=C(C(=O)NCCO)C[C@@H]2O[C@H]12 | -0.42 | 0.254 | -0.697 | 0.264 | -3.2 | -0.873 | -0.389 (inactive) | -0.443 | -0.52 | -1.41 (inactive)
C=C(COC)C(=O)CC[C@H](OC(=O)c1cccnc1)c1ccc(OCCO)cc1 | 0.369 | 0.0993 | 0.143 | -1.93 | -0.418 | -1.02 | -0.351 (inactive) | 0.878 | -0.0164 | -0.552 (inactive)
CCOc1cc(C(O)C2C=CC3C(=O)N(c4ccccc4)C(=O)C3N2Nc2ccccc2F)ccc1O (stereo not given) | 0.0113 | 0.521 | 0.294 | -0.495 | -0.18 | -1.58 | -0.945 (inactive) | -0.853 | 0.699 | -0.928 (inactive)
CC1CC/C=C\[C@H]2OC34C=CCN(C(C)(C)C)C(=O)[C@H]3N(CCCO)C(=O)[C@@H]4C2C(=O)O1 (stereo not given in full) | -0.459 | 0.0593 | -0.869 | 1.15 | -0.339 | -0.749 | -0.274 (inactive) | -0.0634 | 0.522 | -0.0125 (inactive)
COCCOC(=O)N1C(=O)[C@@]2(c3cc(C#CCCO)ccc31)[C@H](c1ccccc1OCCO)N1[C@H](c3ccccc3)[C@H](c3ccccc3)OC(=O)[C@H]1[C@@H]2C(N)=O | 0.49 | 1.8 | -0.112 | -1.49 | -4.2 | 0.446 | 1 (inactive) | -1.22 | -1.12 | -0.0131 (inactive)
O=C1NC(=O)C2C1C=CC(C(O)c1ccc([N+](=O)[O-])cc1)N2Nc1ccccn1 (stereo not given) | 0.0411 | -0.379 | -0.357 | -0.492 | -1.07 | -0.969 | -0.713 (inactive) | -0.284 | 0.339 | -0.0648 (inactive)
CCN(CC)c1ccc(N2CC=CC34O[C@@H]5C=CCCOC(=O)C5[C@H]3C(=O)N(C(C)CO)[C@@H]4C2=O)cc1 (stereo not given in full) | -0.0735 | -0.456 | 0.316 | 0.241 | 0.333 | 0.408 | 0.0389 (inactive) | -0.487 | 0.0276 | 0.586 (inactive)
C=CCNC(=O)[C@H]1[C@@H]2C(=O)O[C@@H](c3ccccc3)[C@@H](c3ccccc3)N2[C@@H](c2ccccc2OCCO)[C@]12C(=O)N(C(=O)OCCOC)c1ccc(C#Cc3ccc(OC)cc3)cc12 | 0.005 | -0.182 | 0.0823 | -1.05 | -1.15 | 0.421 | 3.69 (inactive) | -0.981 | -1.13 | -0.958 (inactive)
Cc1ccc(C(C)CC(O)C2C=CC3C(=O)N(C)C(=O)C3N2Nc2ccccc2)o1 (stereo not given) | -0.428 | -1.01 | 0.345 | -0.144 | 0.0166 | -1.35 | -0.592 (inactive) | 0.347 | -0.249 | -0.18 (inactive)
CN(C)c1ccc(C(O)C2C=CC3C(=O)N(Cc4ccccc4)C(=O)C3N2n2cnnc2)cc1 (stereo not given) | 0.566 | -0.179 | 2.13 | 0.0017 | 1.4 | 0.0219 | 0.522 (inactive) | -0.203 | 1.23 | -1.04 (inactive)

SMILES | z-score [1] | z-score [2] | z-score [3] | z-score [4] | z-score [5] | z-score [6] | z-score [7] | z-score [8] | z-score [9] | z-score [10]
C=C(CCCC)/C(=C/C[C@H](OC(=O)c1ccncc1)c1cccc(OCCO)c1)c1cnc2ccccc2c1 | 1.35 | -0.893 | 0.0815 | -3.37 | -2.3 | 0.99 | -1.16 (inactive) | -0.817 | -0.718 | 0.588 (inactive)
CC(C)NC(=O)[C@@]1(c2ccc([N+](=O)[O-])cc2)CC(=O)N(CC23CC4CC(CC(C4)C2)C3)[C@@H]1c1ccc(CO)cc1 | -1.34 | 0.999 | -1.72 | -2.06 | -3.8 | -1.38 | -0.959 (inactive) | -0.6 | -0.24 | -2.03 (inactive)
CCCNC(=O)[C@@]1(Sc2ccc(C)cc2)CC(=O)N(Cc2ccccc2Cl)[C@@H]1c1ccc(CO)cc1I | 1.43 | -0.139 | 1.01 | -1.9 | -1.67 | 0.377 | 0.667 (inactive) | -0.547 | -1.87 | 0.204 (inactive)
C=CCOC(=O)[C@@H]1[C@H]2C(=O)O[C@H](c3ccccc3)[C@H](c3ccccc3)N2[C@H](c2ccc(OCCOC(=O)[C@H]3C[C@H]4C(=O)NCC(=O)N4[C@H]3c3cccc(OCCO)c3)cc2)[C@@]12C(=O)Nc1ccc(I)cc12 | -0.175 | -0.407 | 0.946 | 0.464 | -0.785 | -1.05 | 1.44 (inactive) | -0.632 | -1.27 | 0.169 (inactive)
COCCOC(=O)N1C(=O)[C@@]2(c3cc(C#CCC(C(=O)OC)C(=O)OC)ccc31)[C@H](C(N)=O)[C@H]1C(=O)O[C@H](c3ccccc3)[C@H](c3ccccc3)N1[C@@H]2c1ccc(O)cc1 | -0.181 | -0.187 | -1.52 | -3.37 | -4.02 | -0.864 | 2.05 (inactive) | -1.19 | -2.07 | 0.163 (inactive)
CCOC(=O)C1=CC[C@@H](c2ccc(OC)cc2)N(S(=O)(=O)c2ccc(C)cc2)[C@H]1CC | 0.33 | 0.815 | 0.945 | -1.25 | -1.45 | 5.4 | 1.53 (inactive) | -0.301 | -1.99 | 0.198 (inactive)
COc1ccc([Si](C)(C)[C@@H]2[C@@H](CC(=O)N(CCO)Cc3ccccc3)O[C@]3(C(=O)N(Cc4ccc(I)cc4)c4ccccc43)[C@H]2C)cc1 | -1.14 | 0.909 | -1.59 | -2.54 | -4.17 | 1.17 | 0.448 (inactive) | -1.2 | -0.732 | -2.88 (inactive)
CN1C(=O)C2C(C1=O)C1C=C(CCCO)C2C(C2CC2)N1Cc1cccc(OC(F)(F)F)c1 (stereo not given) | -0.379 | 0.116 | -0.814 | -0.517 | -0.781 | 0.217 | -0.423 (inactive) | -0.00892 | 0.389 | -0.0655 (inactive)
COC(=O)[C@@]1(Cc2ccc(F)cc2)[C@H]2c3cc(C(=O)N4CCCC4)n(Cc4ccccn4)c3C[C@H]2CN1C(=O)c1ccccc1 | -0.94 | -0.0559 | -0.347 | -0.333 | -2 | 1.51 | -0.474 (inactive) | -0.116 | -1.65 | -1.75 (inactive)
COC(=O)c1cccc([C@H]2OC(=CC(=O)OC(C)C)C[C@@H](c3cccc(C(=O)OC)c3)O2)c1 | -0.921 | 0.229 | -0.248 | -3.15 | -1.64 | -0.571 | -1.52 (inactive) | -1.08 | -2.76 | -0.0417 (inactive)
COCCOC(=O)N1C(=O)[C@@]2(c3ccccc31)[C@H](c1ccc(O)cc1)N1[C@H](c3ccccc3)[C@H](c3ccccc3)OC(=O)[C@H]1[C@@H]2C(=O)N1CCCCCCC1 | -0.438 | -0.688 | 0.313 | -0.474 | -1.26 | -1.25 | -1.07 (inactive) | 0.167 | 0.584 | -0.257 (inactive)
COC(=O)C(CC#Cc1ccc2c(c1)[C@]1(C(=O)N2)[C@H](c2ccc(OCCO)cc2)N2[C@H](c3ccccc3)[C@H](c3ccccc3)OC(=O)[C@H]2[C@@H]1C(=O)N1CCCCCCC1)C(=O)OC | 0.996 | 0.915 | 0.846 | 0.491 | -1.88 | -0.386 | -1.82 (inactive) | -1.08 | -1.36 | -0.387 (inactive)
COC(=O)[C@@]1(Cc2ccccc2)[C@H]2c3cc(C(=O)N(C)C)n(Cc4ccc(S(C)(=O)=O)cc4)c3C[C@H]2CN1C(=O)c1ccccc1 | -1.12 | 1.09 | -0.827 | 0.0168 | -1.39 | 2.64 | -1.06 (inactive) | -0.656 | 0.485 | -1.59 (inactive)
COc1ccc([Si](C)(C)[C@@H]2[C@@H](CC(=O)N3Cc4ccccc4C[C@H]3CO)O[C@]3(C(=O)N(Cc4cccc(N5CCOC5=O)c4)c4ccccc43)[C@H]2C)cc1 | -1.43 | 1.69 | -0.443 | -2.51 | -3.32 | -0.0282 | 0.192 (inactive) | -1.16 | -1.01 | -2.45 (inactive)
COCCOC(=O)N1C(=O)[C@@]2(c3ccccc31)[C@H](C(=O)N1CCN(c3ncccn3)CC1)[C@H]1C(=O)O[C@H](c3ccccc3)[C@H](c3ccccc3)N1[C@@H]2c1ccccc1OCCO | 1.14 | 0.549 | -0.0577 | 0.0079 | -0.203 | -0.195 | 0.204 (inactive) | -0.248 | -0.742 | -0.166 (inactive)
